Test results as given in PubChem BioAssay AID504333 (National Center for Advancing Translational Sciences (NCATS), 2011).
About 16,000 (4.4%) of roughly 360,000 compounds were called active. About 9% were inconclusive and are not listed. The full list was thinned out, with actives kept by preference. Values without a mark were called inactive. Calls follow the shape of the dose curve; as a rule, active = well fitted inhibition curve with a large enough effect; inconclusive = small, poorly fitted or top-dose-only effect; inactive = no such curve, though single readings can be large or run the other way.

target: Bromodomain adjacent to zinc finger domain protein 2B (Homo sapiens) (UniProt Q9UIF8); assay: qHTS Assay for Inhibitors of BAZ2B; settings: AlphaScreen BAZ2B-H3K14Ac peptide displacement; series mostly up to 114 µM; activity change, negative = inhibition: at the top concentration; also: nearly all actives have a fitted effect of over 60% in size
Sequence (Q9UIF8 whole entry, looked up, the tested form may be a part): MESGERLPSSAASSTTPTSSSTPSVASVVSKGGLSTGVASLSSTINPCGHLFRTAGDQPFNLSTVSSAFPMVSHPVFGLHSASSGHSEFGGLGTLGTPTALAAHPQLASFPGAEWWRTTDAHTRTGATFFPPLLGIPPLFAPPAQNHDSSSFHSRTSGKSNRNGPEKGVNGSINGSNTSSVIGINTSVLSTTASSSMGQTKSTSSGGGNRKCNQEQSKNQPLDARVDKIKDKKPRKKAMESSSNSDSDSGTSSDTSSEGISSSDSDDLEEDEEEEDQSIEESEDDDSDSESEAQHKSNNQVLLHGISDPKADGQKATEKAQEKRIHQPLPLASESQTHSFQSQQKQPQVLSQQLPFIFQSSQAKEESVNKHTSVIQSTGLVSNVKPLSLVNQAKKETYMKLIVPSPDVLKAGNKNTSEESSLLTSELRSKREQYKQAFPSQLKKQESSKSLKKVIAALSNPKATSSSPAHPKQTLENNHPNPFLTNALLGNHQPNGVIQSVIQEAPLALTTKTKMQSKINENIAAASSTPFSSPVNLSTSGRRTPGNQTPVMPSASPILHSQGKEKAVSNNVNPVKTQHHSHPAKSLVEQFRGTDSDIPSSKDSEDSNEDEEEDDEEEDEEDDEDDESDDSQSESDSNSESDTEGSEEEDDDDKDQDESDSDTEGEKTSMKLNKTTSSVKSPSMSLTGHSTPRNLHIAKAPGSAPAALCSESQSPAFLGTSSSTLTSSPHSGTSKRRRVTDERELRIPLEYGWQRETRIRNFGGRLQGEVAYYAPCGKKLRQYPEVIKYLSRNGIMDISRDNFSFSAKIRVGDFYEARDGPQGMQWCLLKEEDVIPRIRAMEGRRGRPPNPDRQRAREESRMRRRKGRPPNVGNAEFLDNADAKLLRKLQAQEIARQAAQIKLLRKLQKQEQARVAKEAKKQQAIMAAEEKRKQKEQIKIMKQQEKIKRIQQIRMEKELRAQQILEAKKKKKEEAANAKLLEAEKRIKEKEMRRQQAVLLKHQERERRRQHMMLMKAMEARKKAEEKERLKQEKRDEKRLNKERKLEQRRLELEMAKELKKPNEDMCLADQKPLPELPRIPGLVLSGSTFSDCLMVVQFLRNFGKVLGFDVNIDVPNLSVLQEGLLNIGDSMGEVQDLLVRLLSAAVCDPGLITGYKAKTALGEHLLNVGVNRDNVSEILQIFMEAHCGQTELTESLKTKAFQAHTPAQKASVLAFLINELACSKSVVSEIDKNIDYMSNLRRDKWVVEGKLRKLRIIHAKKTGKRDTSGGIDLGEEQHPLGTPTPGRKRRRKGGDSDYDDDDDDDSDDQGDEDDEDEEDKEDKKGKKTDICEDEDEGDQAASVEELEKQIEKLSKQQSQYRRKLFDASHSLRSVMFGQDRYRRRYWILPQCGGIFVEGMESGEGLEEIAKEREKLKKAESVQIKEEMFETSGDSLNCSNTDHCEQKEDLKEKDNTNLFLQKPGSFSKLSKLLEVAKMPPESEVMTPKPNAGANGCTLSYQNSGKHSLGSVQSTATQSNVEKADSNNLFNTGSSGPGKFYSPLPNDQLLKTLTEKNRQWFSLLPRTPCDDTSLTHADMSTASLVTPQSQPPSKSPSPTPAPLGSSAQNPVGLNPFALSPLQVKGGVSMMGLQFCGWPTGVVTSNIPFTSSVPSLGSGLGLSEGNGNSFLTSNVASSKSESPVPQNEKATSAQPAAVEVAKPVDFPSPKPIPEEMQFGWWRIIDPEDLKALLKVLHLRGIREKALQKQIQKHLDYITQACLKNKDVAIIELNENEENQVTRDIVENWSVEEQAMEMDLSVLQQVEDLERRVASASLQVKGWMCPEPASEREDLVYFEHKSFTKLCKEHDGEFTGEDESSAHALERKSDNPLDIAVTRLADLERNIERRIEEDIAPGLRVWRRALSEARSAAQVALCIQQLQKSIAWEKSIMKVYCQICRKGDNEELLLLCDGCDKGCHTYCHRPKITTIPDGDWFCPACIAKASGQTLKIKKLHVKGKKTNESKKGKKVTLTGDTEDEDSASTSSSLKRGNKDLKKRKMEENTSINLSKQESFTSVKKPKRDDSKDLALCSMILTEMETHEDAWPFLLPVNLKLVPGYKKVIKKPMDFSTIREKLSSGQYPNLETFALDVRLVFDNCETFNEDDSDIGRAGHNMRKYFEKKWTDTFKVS
From the text: BAZ2B (bromodomain adjacent to zinc finger domain, 2B) belongs to a family of ubiquitously expressed bromodomain containing proteins, which biological function has not yet been elucidated. […] The interaction of BAZ2B with ISWI mediated by the BAZ1 motif has recently been described. […] The protocol is based on the AlphaScreen (PerkinElmer) displacement assay developed by NCGC [5], but uses the peptide ligand Biot-H3K14Ac, a high affinity binding partner for BAZ2B, in an AlphaScreen format. Although AlphaScreen has significant advantages with its utility in a variety of epigenetic target assays, the primary screening data provided in this deposition should be used with caution due to the prevalence of screening artifacts. The top compound concentration tested was 110uM in this assay, which increases number of actives and potential artifacts. An AlphaScreen counterscreen is highly recommended to be run against any putative actives to eliminate non-specific artifacts. Alternatively, one can use other AlphaScreen assays in PubChem to filter out promiscuous hits. Eberharter, A. et al. ACF1 improves the effectiveness of nucleosome mobilization by ISWI through PHD-histone contacts. The EMBO journal 23, 4029-4039. 2004. PMID: 15457208 [2] Jones, M.H. et al. A novel family of bromodomain genes. Genomics 63, 40-45. 2000. PMID: 10662543 [3] Yasgar, et al. Compound Management for Quantitative High-Throughput Screening. JALA. 2008 Apr;13(2):79-89. PMID: 18496600 [4] Inglese, et al. Quantitative high-throughput screening: a titration-based approach that efficiently identifies biological activities in large chemical libraries. Proc Natl Acad Sci. 1;103(31):11473-8. 2006. PMID: 16864780 [5] Quinn et al. A chemiluminescence-based method for identification of histone lysine methyltransferase inhibitors. Mol Biosyst 6(5): 782-8. 2010. PMID: 20567762 [6] Baell,Holloway. New substructure filters for removal of pan assay interference compounds (PAINS) from screening libraries and for their exclusion in bioassays. J Med Chem. 53(7):2719-40. 2010. PMID: 20131845 NIH Molecular Libraries Probe Production Network [MLPCN] NIH Chemical Genomics Center [NCGC] Structural Genomics Consortium (SGC) NIH Grant: 5U54 MH084681-02
To each well of a 1,536w plate, 2ul of BAZ2B protein (final 50nM) and 1ul biotinylated histone peptide acetylated at Lys14 [b-H3(5-23)K14Ac] (final 50nM) were added in 1x PBS buffer, pH 7.4, containing 0.01% Tween-20, using a nanoliter dispenser. Formation of a protein-peptide complex proceeded at room temperature for 30 min. A Kalypsys pin-tool was employed to transfer 23 nL of library compound solution in DMSO to each well. Following a 30 min incubation of the protein-peptide complex with compounds at room temperature, a mixture of 40 ug/mL each streptavidin-coated donor and nickel chelate acceptor AlphaScreen beads (final 10 ug/mL) were added in a 1ul dispense for a final volume of 4ul. A brief centrifugation followed (1000rpm, 1 min) and were then incubated protected from the light for 20 min at room temperature. Plates were read on an EnVision multilabel plate reader using the 1,536 plate HTS AlphaScreen aperture (excitation time 80 ms, measurement time 240 ms).
% is scaled to controls: 0 for no effect and ±100 for the full control effect; potency is read from the fitted curve at half-maximal effect.

Compound | activity change, negative = inhibition | Potency
Oc1ccc(CNc2ccccc2O)cc1 | – | 44.7 µM (active)
COc1ccc(Cn2ccn(Cc3cccc(OC)c3)c(=O)c2=O)cc1 | -26.1% (inactive) | –
O=[N+]([O-])c1ccc(N/N=C2/CCCCC2c2ccccn2)c([N+](=O)[O-])c1 (stereo unspecified) | – | 31.6 µM (active)
Cc1nc2nc(SCC(=O)NC3CCC(C)CC3)nn2c(C)c1Cc1ccccc1Cl (stereo unspecified) | -13.3% (inactive) | –
Cc1ccccc1-n1c(SCC(=O)Nc2cccc3ccccc23)nc(O)cc1=O | -38.7% (inactive) | –
COc1cccc(CNC(=O)c2ccc3c(c2)sc2nc(-c4cccc(OC)c4)cn23)c1 | 0.455% (inactive) | –
CCC(=O)Nc1ccccc1-c1nc2ccccc2n(CC(=O)Nc2ccc(C)c(C)c2)c1=O | -15.9% (inactive) | –
Cc1ccc(OCC(=O)NCCCNC(=O)c2cccnc2)cc1C | -1.83% (inactive) | –
CCN(CC)c1nn2c(=O)c(C(=O)NCCc3ccccc3)cnc2s1 | -3.02% (inactive) | –
CC1CC(=O)Nc2ccccc2N1S(=O)(=O)c1cccs1 (stereo unspecified) | 2.06% (inactive) | –
O=c1c2ccccc2n(Cc2cccc(Cl)c2)c(=O)n1Cc1ccccc1 | -8.19% (inactive) | –
COc1ccc(NC(=O)CN2CCCN(Cc3ccccc3)S2(=O)=O)cc1 | -14.2% (inactive) | –
COc1ccc(CNC(=O)Cc2coc3ccc(C(C)C)cc23)cc1 | 11.8% (inactive) | –
Nc1ccc(S(=O)(=O)NC(=O)c2ccccc2)cc1 | -4.92% (inactive) | –
O=C(COc1ccc(/C=N/NC(=O)c2ccc(O)cc2)cc1)Nc1ccc([N+](=O)[O-])cc1 | -26.7% (inactive) | –
CCOC(=O)C1CCCN(C(=O)c2ccc3c(c2)sc2nc(-c4ccc(CC)cc4)cn23)C1 (stereo unspecified) | 1.94% (inactive) | –
CCn1c(CN2CCC(C)CC2)nc2cc(NC(=O)c3ccccc3[N+](=O)[O-])ccc21 | -27.8% (inactive) | –
CCOC(=O)COc1cc(OCC(=O)OCC)c2c(=O)cc(-c3ccccc3)oc2c1 | 3.07% (inactive) | –
Cc1ccccc1C(=O)Nc1sc2c(c1C(=O)N1CCC(C)CC1)CCCC2 | -19.1% (inactive) | –
COc1ccc(CCNC(=O)CCCn2c(=O)c3ccccc3n(Cc3ccc(C)cc3)c2=O)cc1OC | -3.19% (inactive) | –
CCCC(=O)C1=C(N(C)c2ccccc2)CC(C)(C)C(C(=O)OC)C1=O (stereo unspecified) | -4.72% (inactive) | –
COc1ccc(NC(=O)COCc2cc(-c3ccco3)on2)cc1 | 4.22% (inactive) | –
COC(=O)c1ccc(Cn2c(SCC(=O)N(C)c3ccccc3)nc3ccccc32)cc1 | -17.4% (inactive) | –
CN(Cc1ccccc1)c1ncnc2onc(-c3ccc(F)cc3)c12 | 35.9% [at 57.1 µM] | –
CCOC(=O)N1CCN(CC(=O)Nc2ccc(F)cc2)CC1 | 1.87% (inactive) | –
CCOc1cc(/C=N/NC(=O)CN2CCCCC2)ccc1O | – | 56.2 µM (active)

Compound | activity change, negative = inhibition | Potency
Cc1ccc(Cn2c(C)c3cnn(CC(=O)NCc4ccccc4)c(=O)c3c2C)cc1 | -27.3% (inactive) | –
CN=c1scc(-c2cc(OC)ccc2OC)n1/N=C/c1c(C)[nH]c2ccccc12 | – | 35.5 µM (active)
Cc1ccc(C(C)C)cc1OCC(=O)Nc1ccccc1N1CCCC1 | -23.2% (inactive) | –
Cc1ccc(C(=O)NCCSc2c(C)[nH]c3ccccc23)cc1C | -34.8% (inactive) | –
O=S(=O)(NCc1ccco1)c1cnc(Cl)c(Cl)c1 | 1.63% (inactive) | –
Cc1cc(-c2csc(N)n2)c(C)n1-c1ccccc1 | – | 44.7 µM (active)
Cc1ccccc1S(=O)(=O)N1[C@@H](c2cccc(Cl)c2)C(C(=O)O)=CC[C@H]1c1ccc(Cl)cc1 | – | 79.4 µM (active)
CCC(=O)Nc1cccc(-c2nc3cc(C)ccc3o2)c1 | 5.01% (inactive) | –
COc1ccc(CCNS(=O)(=O)c2cc(-c3cc(C)no3)ccc2C)cc1OC | -3.59% (inactive) | –
CCOC(=O)c1c(NC(=O)c2ccc(S(=O)(=O)N3CCCC(C)C3)cc2)sc2c1CCN(C(C)C)C2 (stereo unspecified) | 1.44% (inactive) | –
CCOc1ccc(-n2c(SCC(=O)NCc3ccccc3)nc3n[nH]c(C)c3c2=N)cc1 | -0.2% (inactive) | –
O=c1c2ccccc2ncn1/N=C/c1ccccc1 | 0.598% (inactive) | –
CCN(C(=O)Cc1nc(N)n[nH]1)C1(C(=O)Nc2ccccc2)CCCCC1 | – | 20 µM (active)
COc1cccc(C(=O)NNS(=O)(=O)c2ccc(F)cc2)c1 | 8.36% [at 0.457 µM] (inactive) | –
Cc1cc(N=Nc2ccc3ccccc3c2)ccc1O | – | 28.2 µM (active)
CCOC(=O)c1c(NC(=O)CSc2nnc(CN3CCOCC3)n2C)sc2c1CCCC2 | -26.7% (inactive) | –
Cc1ccc(CN2CCN(c3ncccn3)CC2)c(C)c1 | – | 50.1 µM (active)
Cc1cccc(Nc2nc(C)nc(N)c2S(=O)(=O)c2ccccc2)c1 | -15.6% (inactive) | –
CCc1cccc(NC(=O)Cn2nc(CC)n3c(cc4cc(C)ccc43)c2=O)c1 | 6.38% (inactive) | –
O=C(NCc1ccccc1)c1cc(-c2cccc(Cl)c2)on1 | 5.03% (inactive) | –
COc1ccc(-n2c(SCC(=O)Nc3sc4c(c3C#N)CCCC4)nnc2-c2ccc(O)cc2)cc1 | – | 79.4 µM (active)
CN(C)C(=O)c1coc2nc3ccccc3nc12 | -3.28% (inactive) | –
Cc1cccc(N2CCN(S(=O)(=O)c3ccc4[nH]c5c(c4c3)CCCCC5)CC2)c1C | -8.85% [at 57.1 µM] (inactive) | –
CCOc1cccc(NC(=O)c2ccc(F)c(S(=O)(=O)N(CC)c3cccc(C)c3)c2)c1 | 8.6% (inactive) | –
CCOC(=O)C1CCN(c2nc3c(S(=O)(=O)c4ccc(CC)cc4)nnn3c3ccc(Cl)cc23)CC1 | 5.67% (inactive) | –
